In PubChem BioAssay (NCATS):
Inconclusive results are not listed. The source made the active and inactive calls. Calls follow the shape of the dose curve; as a rule, active = well fitted curve in the direction sought with a large enough effect; inconclusive = small, poorly fitted or top-dose-only effect, or another doubt; inactive = no such curve, though single readings can be large; an effect the other way counts as inactive or inconclusive.

How the values were obtained:
[1] = UWB1.289 Cancer Cell Toxicity qHTS against the NCATS CANVASS Library (AID 1347347); settings: UWB1.289 viability, CellTiter-Glo luminescence, 72 h; series mostly up to 76 µM; also: nearly all actives have a fitted effect of over 60% in size
From the text: Natural products and their derivatives continue to be wellsprings of nascent therapeutic potential. However, many laboratories have limited resources for biological evaluation, leaving their previously isolated or synthesized compounds largely or completely untested. To address this issue, the Canvass library of natural products was assembled (https://tripod.nih.gov/canvass), in collaboration with academic and industry researchers, for quantitative high-throughput screening (qHTS) across a diverse set of cell-based and biochemical assays. The pure (>85% purity by liquid chromatography/mass spectrometry [LC/MS]) Canvass library of 346 natural products were submitted by 45 academic laboratories and companies around the world. […] The library was formatted into 1536-well plates and evaluated in 50 qHTS (in an 11-pnt concentration series) bioassays with broad scope of disease-relevant mechanisms. The resulting data set from 50 different assays was then systematically analyzed to identify overall trends and specific natural products with interesting biological activities. […]
Cancer Cell Toxicity protocol for cell lines COV-362, OV-KATE, OV-SAHO, UWB1.289, UWB1.289-WTBRCA1, HEK-293, HPAF-II, Panc-1005, SW1088, or U-118MG. […] Luminescence signal was acquired via the ViewLux plate reader (PerkinElmer) using a clear filter, 2 second exposure and 2x binning settings.

[2] = OV-SAHO Cancer Cell Toxicity qHTS against the NCATS CANVASS Library (AID 1347348); settings: OV-SAHO viability, CellTiter-Glo luminescence, 72 h; series mostly up to 76 µM; also: nearly all actives have a fitted effect of over 55% in size
Procedure, shortened: (§1)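 Per well, 1000 cells; exposure 72 h with compound at 11 final concentrations; readout CellTiter-Glo luminescence.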

[3] = Panc-1005 Cancer Cell Toxicity qHTS against the NCATS CANVASS Library (AID 1347349); settings: Panc-1005 viability, CellTiter-Glo luminescence, 72 h; series mostly up to 76 µM; also: nearly all actives have a fitted effect of over 60% in size
Procedure, shortened: as §1

[4] = U-118MG Cancer Cell Toxicity qHTS against the NCATS CANVASS Library (AID 1347351); settings: U-118MG viability, CellTiter-Glo luminescence, 72 h; series mostly up to 76 µM
Procedure, shortened: as §1

[5] = UWB1.289-WTBRCA1 Cancer Cell Toxicity qHTS against the NCATS CANVASS Library (AID 1347354); settings: UWB1.289-WTBRCA1 viability, CellTiter-Glo luminescence, 72 h; at 76 µM (top of the series)
Procedure, shortened: (§2)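 Cells at 1000/well were given compound 4 h after plating in an 11-point series. Viability was read by CellTiter-Glo luminescence after 72 h at 37 degrees C.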

[6] = HEK-293 Cancer Cell Toxicity qHTS against the NCATS CANVASS Library (AID 1347355); settings: HEK-293 viability, CellTiter-Glo luminescence, 72 h; series mostly up to 91.4 µM; also: nearly all actives have a fitted effect of over 65% in size
Procedure, shortened: as §2

[7] = HPAF-II 24hr Apoptosis Induction qHTS against the NCATS CANVASS Library (AID 1347356); settings: HPAF-II caspase-3/7 Caspase-Glo luminescence; series mostly up to 91.4 µM
Procedure, shortened: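 HPAF-II cells (500/well) exposed to compounds in 11-point series for 24 h at 37 degrees C; caspase-3/7 activity read by Caspase-Glo luminescence after 15 min at room temperature. Doxorubicin titration as control.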

[8] = HEK293 18hr Apoptosis Induction qHTS against the NCATS CANVASS Library (AID 1347357); settings: HEK293 caspase-3/7 Caspase-Glo luminescence; series mostly up to 91.4 µM
Procedure, shortened: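 HEK293 cells (500/well, DMEM + 10% FBS) treated with an 11-point series for 18 h at 37 degrees C. Caspase-3/7 activity read by Caspase-Glo luminescence after 15 min at room temperature.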

[9] = HPAF-II 12hr Apoptosis Induction qHTS against the NCATS CANVASS Library (AID 1347358); settings: HPAF-II caspase-3/7 Caspase-Glo luminescence; series mostly up to 91.4 µM
Procedure, shortened: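 HPAF-II cells, 500/well in DMEM + 10% FBS, exposed 12 hours at 37 degrees C to compound (11-point). Caspase-Glo 3/7 added for 15 min at room temperature; luminescence reflects caspase-3/7 activity.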

[10] = HEK293 24hr Apoptosis Induction qHTS against the NCATS CANVASS Library (AID 1347359); settings: HEK293 caspase-3/7 activation, Caspase-Glo luminescence; series mostly up to 91.4 µM
Procedure, shortened: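 HEK293 cells, 500 per well, exposed to an 11-point compound series for 24 hours at 37 degrees C. Caspase 3/7 activity read by Caspase-Glo luminescence (DEVD substrate) after 15 min at room temperature.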

Measured: outcome

NCCc1ccc(O)cc1
inactive: all assays above
